# Test results as given in PubChem BioAssay AID504810 (National Center for Advancing Translational Sciences (NCATS), 2011).
# The campaign covered roughly 330,000 compounds. About 670 (0.2%) were called active. The entries come from a sample that favours actives as a whole. Unmarked numbers belong to inactive results.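 The calls were made as follows: active = activity change below a set negative limit, meaning inhibition stronger than a set level (cut at about -70% in these data); inconclusive = activity change between two set negative limits; inactive = the rest.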
# Biological target: Thyrotropin receptor (Homo sapiens) (UniProt P16473)
# Experiment: Antagonists of the Thyroid Stimulating Hormone Receptor: HTS campaign
# Details: TSHR-expressing cells, TSH-stimulated cAMP HTRF, 2 h; at 11.5 µM; stronger effect = lower value
# Description: The thyroid-stimulating hormone receptor (TSHR) is a member of the 7 trans-membrane-spanning receptor (7TMR) family of cell surface receptors. TSHR-mediated hyperthyroidism is important in thyroid pathology. The development of small molecule antagonists of TSHR may lead to therapeutic approaches for TSHR-mediated hyperthyroidism caused by constitutively activating mutations or stimulating auto-antibodies associated with Graves' disease. Graves' disease is the leading cause of hyperthyroidism and is caused by autoantibodies that stimulate TSHR (TsAbs) causing thyroid growth and unregulated overproduction of thyroid hormones and existing treatments have liabilities (agranulocytosis). In addition, TSHRs are known to be expressed in multiple extrathyroidal tissues including bone, brain, kidney, testis, fat and cells of the immune system but the role of the TSHR in these tissues is not clear. Therefore, TSHR antagonists/inverse agonists could be used as probes of extrathyroidal TSHR function. Finally, TSHR inverse agonists, which are a subclass of antagonists that inhibit agonist-independent (or basal or constitutive) TSHR signaling, could be used to inhibit TSH-independent signaling in patients with recurrent or metastatic thyroid cancer who are receiving thyroid hormone to suppress TSH. In collaboration between scientist from the NCGC and the NIDDK, a miniaturized HTRF high-throughput screen was developed. It's a cell based assay, where an anti cAMP antibody contains a fluorescent cryptate tag (excitation 337 nm; emission 620 nm) and the acceptor is cAMP-d2 (excitation 620 nm; emission 665 nm). When antibody and cAMP-d2 interact and are excited by a 337 nm light, a FRET occurs resulting in emission at 665 nm. The assay is competition between cAMP-d2 and cAMP (from the cell lysate). The homogeneous protocol allows for one step dispense after stimulation that is automation friendly. NIH Chemical Genomics Center [NCGC] NIH Molecular Libraries Probe Centers Network [MLPCN] MLPCN Grant: MH090855-01 Assay Submitter (PI): Marvin Gerhengorn
# 1. 3ul of 200 TSHR freshly harvested cells/well are dispensed into a 1536 TC-treated white solid bottom plate. 2. Through pintool addition, 23nl of compounds and control in 100% DMSO are added to the plate. 3. Then 1ul of EC80 TSH (4nM final) is added to the plate. 4. Assay is incubated at 37 deg C for 2 hours. 5. 2ul of cAMP antibody diluted 1:20 in lysis buffer is added. 6. Immediately following, 2ul of d2 diluted 1:20 in HBSS is added seperately. 7. The assay is incubated for 30 minutes at ambient room temperature. 8. The result is obtained by using a ViewLux read-out with HTRF settings.
# % is scaled to controls: 0 for no effect and ±100 for the full control effect.
# Thyrotropin receptor (Homo sapiens), sequence (P16473 whole entry, looked up): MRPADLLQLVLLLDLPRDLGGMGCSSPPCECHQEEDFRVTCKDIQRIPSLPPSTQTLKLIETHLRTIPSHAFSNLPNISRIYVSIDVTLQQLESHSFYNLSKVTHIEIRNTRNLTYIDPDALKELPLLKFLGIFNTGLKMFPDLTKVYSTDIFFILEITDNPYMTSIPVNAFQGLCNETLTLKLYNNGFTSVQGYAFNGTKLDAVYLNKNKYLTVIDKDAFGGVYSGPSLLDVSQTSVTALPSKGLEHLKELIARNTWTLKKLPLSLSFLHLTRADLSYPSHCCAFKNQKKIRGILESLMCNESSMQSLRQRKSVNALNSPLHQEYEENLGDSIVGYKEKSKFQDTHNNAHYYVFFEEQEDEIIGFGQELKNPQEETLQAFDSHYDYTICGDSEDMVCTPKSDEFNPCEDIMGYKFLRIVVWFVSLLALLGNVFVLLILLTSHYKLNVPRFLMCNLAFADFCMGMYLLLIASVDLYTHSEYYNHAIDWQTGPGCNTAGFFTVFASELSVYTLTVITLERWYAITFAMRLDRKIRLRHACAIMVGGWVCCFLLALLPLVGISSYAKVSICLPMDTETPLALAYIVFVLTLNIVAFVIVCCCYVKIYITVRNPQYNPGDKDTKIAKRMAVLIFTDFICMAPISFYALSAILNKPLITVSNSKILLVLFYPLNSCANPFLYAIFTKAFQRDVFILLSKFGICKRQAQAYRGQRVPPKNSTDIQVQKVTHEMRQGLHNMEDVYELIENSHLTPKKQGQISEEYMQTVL
row,SMILES,"activity change, negative = inhibition"
1,CC(C)Cc1nn2c(=O)cc(O)nc2s1,2.07%
2,COC(=O)c1cc(=O)n(-c2c(Cl)cc(C(F)(F)F)cc2Cl)[nH]1,-90% (active)
3,CCN(/N=C/c1ccc(N(C)C)cc1)c1nc2ccccc2[nH]1,-6.71%
4,COc1ccccc1C(=O)NCCC(=O)N(C)Cc1cccnc1,9.57%
5,COc1cc(C2NC(=O)NC(c3ccccc3)=C2C(C)=O)c(Br)cc1OCC(N)=O (stereo not given),-8.27%
6,COc1ccc(CNC(=O)c2nnn(CC(=O)Nc3cc(C)cc(C)c3)c2N)cc1,5.35%
7,CCO[C@@H]1OC(C(=O)NCc2nc3ccccc3[nH]2)=C[C@H](C2CCCCC2)[C@H]1CCCO,-6.97%
8,CCOC(=O)c1ccc(NC(=O)c2nc[nH]c2C(=O)N[C@@H](CCCCNC(=O)OC(C)(C)C)C(=O)OC(C)(C)C)cc1,-6.71%
9,CNC(=S)N1CCC(NC(=O)C(Cc2ccc(F)cc2)NC(C)=O)CC1 (stereo not given),-6.46%
10,CC(C)c1ccc(NC(=S)NC2CC3C=CC2C3)cc1 (stereo not given),-4.5%
11,CC[C@]12c3[nH]c4ccc(Cl)cc4c3CCN1C(=O)[C@@H](CC(=O)NCCCOC)C[C@@H]2C(=O)N1CCN(C(=O)C2CC2)CC1,11.4%
12,Cc1occc1-c1nnc(SCC(=O)NC2CCCCC2)o1,-3.93%
13,CCOC(=O)[C@H]1[C@H]2COc3ccc(C)cc3[C@@H]2N2C(=O)CN(Cc3ccc(F)cc3)C(=O)[C@@]12C,-7.74%
14,CSc1cccc(NC(=O)CN2C(=O)COc3ccc(S(=O)(=O)N4CCOCC4)cc32)c1,-134% (active)
15,COc1cc(NC(=O)c2cc([N+](=O)[O-])ccc2Br)ccc1NC(=O)c1ccco1,-16.5%
16,O=C(Nc1ccc(C(=O)NCc2ccccc2Cl)cc1)C1=CSCCO1,-135% (active)
17,CCc1nonc1NC(=O)c1oc2ccc(Cl)cc2c1C,3.96%
18,Cc1nnc(NC(=O)CSc2nccn2-c2cccc(C)c2C)s1,-14.2%
19,CC(Sc1nncs1)C(=O)NCc1ccc2c(c1)OCO2 (stereo not given),18.9%
20,Cc1cccc(N2CCC(NCc3c(C(=O)N4CCCCC4)nc4c(C)cccn34)CC2)c1,4.5%
21,C=CC1(C)CC(=O)C2(O)C(C)(O1)C(OC(C)=O)C(O)C1C(C)(C)CCC(O)C12C (stereo not given),107%
22,CN(c1ccccc1)S(=O)(=O)c1cc(C(=O)Nc2nc3ccccc3[nH]2)ccc1Cl,-76.7% (active)
23,Cc1cc(C)n2nc(C(=O)OC(C)C(=O)c3cc(C)c(C)cc3C)nc2n1 (stereo not given),23.5%
24,Cc1cnc(NC(=O)c2ccccn2)s1,6.51%
25,CC1(c2ccc3ccccc3c2)NC(=O)N(CC(N)=O)C1=O (stereo not given),-6.17%
26,CC(=O)N1c2ccc(S(=O)(=O)N(C)CC(=O)N(C)Cc3ccccc3)cc2CC1C (stereo not given),-99.1% (active)
27,Cc1cc(C(=O)N/N=C/c2cc([N+](=O)[O-])cc(C)c2O)n[nH]1,13.9%
28,Cc1cccc(NC(=O)c2ccc(S(=O)(=O)N(C)c3ccccc3)cc2)n1,-19.5%

row,SMILES,"activity change, negative = inhibition"
1,CCOCCCNC(=O)C(NC(=O)c1ccccc1O)c1ccccc1 (stereo not given),1.46%
2,O=C1CCC(C(=O)N2CCCCO2)CN1Cc1cccc(C(F)(F)F)c1 (stereo not given),15.4%
3,CS(=O)(=O)N(CC(=O)Nc1ccc(Cl)c(Cl)c1)C1CCCCC1,15.8%
4,C=CCc1ccccc1OCC(O)CN1CCN(CCO)CC1 (stereo not given),3.81%
5,COc1cccc(N(CC(=O)NCc2ccccc2)C(=O)CCC(=O)Nc2nccs2)c1,-9.83%
6,COc1cccc(NC(=O)CC(c2ccc(OC(C)C)cc2)c2ccccc2OC)c1 (stereo not given),-14.4%
7,Oc1ccc(Cn2cc[nH]c2=S)cc1,7.71%
8,CN(C)c1cc2c(Nc3ccc4c(cnn4Cc4ccccc4)c3)ncnc2cn1,-17.2%
9,CC(NC(=O)COC(=O)CCC(=O)c1ccc(Cl)cc1)c1ccccc1 (stereo not given),-10.7%
10,Cc1csc(NC(=O)CSc2nc(=O)n(CCCN(C)C)c3c2CCC3)n1,-6.64%
11,c1n[nH]c(NCc2ccc3c(c2)OCO3)n1,5.91%
12,CCOC(=O)C1(Cc2ccccc2C)CCCN(C(=O)CN2C(=O)CSC2=O)C1 (stereo not given),28.6%
13,COc1cccc(NC(=O)C2CCCN(c3ncnc4c3nc3n4CCCCC3)C2)c1 (stereo not given),-12.1%
14,Cc1c(C)n2c(SCC(=O)NC3CCCC3)nnc2[nH]c1=O,-8.74%
15,COc1cc(OC)cc(C(=O)NNC(=O)CNC(=O)c2ccc(Br)o2)c1,-4.32%
16,O=C(COc1ccc(Cl)cc1)Nc1ccc2c(c1)OCO2,-1.65%
17,COC(=O)c1ccc(COC(=O)c2c(C)nn(Cc3ccccc3Cl)c2Cl)o1,-21.4%
18,[O-][n+]1onc2c1CCc1[nH]c(-c3ccccc3)nc1-2,-36.4%
19,CCOc1ccc(C(=O)NC2CCN(CC(=O)NCc3cccs3)CC2)cc1,1.48%
20,CN(CC(=O)Nc1cccc(F)c1)C(=O)C1CC(=O)N(CCc2ccccc2)C1 (stereo not given),8.3%
21,Cc1ccc(S(=O)(=O)c2c[nH]c3ccc(Cl)cc3c2=O)cc1,-9.54%
22,COCCn1c(Cc2cccn2C)nnc1SCC(=O)Nc1nccs1,4.54%
23,C/C(CCC(=O)OC[C@H]1O[C@H](C#Cc2ccccc2)C=C[C@@H]1Oc1ccc(C)cc1)=N\OC[C@@H](O)[C@H]1O[C@@H]2OC(C)(C)O[C@@H]2[C@H]1O,-3.15%
24,Cc1ccc(SCC(=O)c2cc(C)c(OC(=S)N(C)C)c(C)c2)cc1,-25%
25,CSc1nc(N(C)NC(=O)c2cccc(C)c2)c2ccccc2n1,-3.52%
26,Cc1cc(C)c2oc(C(=O)Nc3ccc(S(=O)(=O)Nc4nccc(C)n4)cc3)cc(=O)c2c1,-137% (active)
27,COc1cccc(CNC(=O)c2nnn(CC(=O)Nc3cc(Cl)ccc3C)c2N)c1,-74.4% (active)
